Measurements published in PubChem BioAssay (Tox21).
Records with an inconclusive call do not appear. The source made the active and inactive calls. Unless noted, calls follow the shape of the dose curve; as a rule, active = well fitted curve in the direction sought with a large enough effect in the repeat runs; inconclusive = weak or mixed curves; inactive = no such curve, though single readings can be large; an effect the other way counts as inactive or inconclusive.

Columns and labels:
[1] = target: Thyrotropin-releasing hormone receptor (Homo sapiens) (UniProt P34981); assay: qHTS assay to identify small molecule agonists of the thyrotropin-releasing hormone receptor (TRHR) signaling pathway (AID 1346891; calls by dose curve;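 also: HEK293 cells expressing TRHR with calcium dye readout; series mostly up to about 58 µM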)
Procedure, shortened: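 HEK293/TRHR cells, 1500 per well, 18 h 37 °C; Ca dye 2 h 37 °C; pin-tool compound addition (agonist mode); kinetic fluorescence 3 min, 1 s reads; 15 concentrations, triplicate.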

[2] = Human pregnane X receptor (PXR) small molecule agonists, qHTS cell viability counter screen (AID 1346977); also: nearly all actives have a fitted effect of over 50% in size; also: potency is read from the fitted curve at half-maximal effect
Procedure, shortened: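 Fluorescence read-out (CellTiter-Fluor) of viability in PXR-Luc HepG2 cells, multiplexed with the luciferase agonist read. Compounds in DMSO added after 5hr plating; 24hr total exposure at 37C, 5% CO2.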

[3] = Caspase-3/7 induction in HepG2 cells by small molecules, qHTS assay (AID 1346978); also: nearly all actives have a fitted effect of over 15% in size
Procedure, shortened: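 Wild-type HepG2 cells (2,000/well) were settled 5 h at 37 C, 5% CO2, then exposed to compounds in DMSO for 17 h. Caspase-3/7 activity was read by luminescence 30 min after adding Caspase-Glo 3/7 reagent at room temperature.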

[4] = Caspase-3/7 induction in CHO-K1 cells by small molecules, qHTS cell viability counter screen (AID 1346979); also: nearly all actives have a fitted effect of over 35% in size
Procedure, shortened: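 CHO-K1 wt, 1,500 cells/well; 5hr pre-incubation 37C/5% CO2; compound pin transfer (DMSO); 16hr exposure; CellTiter-Fluor added, 1hr, fluorescence read.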

[5] = Caspase-3/7 induction in CHO-K1 cells by small molecules, qHTS assay (AID 1346980); also: nearly all actives have a fitted effect of over 15% in size
Procedure, shortened: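 Wild-type cells were seeded at 1,500 per well and settled 5 hr at 37 C, 5% CO2, then exposed to DMSO-dissolved compounds for 17 hr. Caspase-Glo 3/7 reagent was added, and luminescence was read after 30min at room temperature.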

[6] = Caspase-3/7 induction in HepG2 cells by small molecules, qHTS cell viability counter screen (AID 1346981); also: series mostly up to about 92 µM; nearly all actives have a fitted effect of over 30% in size
Procedure, shortened: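 Wild-type HepG2 cells, 2,000/well, settled 5 hr at 37 C, 5% CO2 before compound addition. Viability read by CellTiter-Fluor fluorescence, reagent added after 16 hr compound exposure, then 1 hr at 37C, in the same wells as the caspase read.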

[7] = target: Nuclear receptor subfamily 1 group I member 2 (Homo sapiens) (UniProt O75469); assay: Human pregnane X receptor (PXR) small molecule agonists, qHTS assay (AID 1346982); also: nearly all actives have a fitted effect of over 35% in size; also: potency is read from the fitted curve at half-maximal effect
Procedure, shortened: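 PXR-Luc HepG2 reporter cells (CYP3A4-driven luciferase) in 5% charcoal-stripped FBS medium, plated 5 h before compound addition, then treated 24 h at 37C. Luciferase read by ONE-Glo luminescence after 30 min at room temperature.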

[8] = target: Cytochrome P450 2C19 (Homo sapiens) (UniProt P33261); assay: Cytochrome P450 Family 2 Subfamily C Member 19 (CYP2C19) small molecule antagonists: luciferase reporter qHTS assay (AID 1671197); also: nearly all actives have a fitted effect of over 65% in size; also: potency is read from the fitted curve at half-maximal effect
Procedure, shortened: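 Luminescent readout of CYP2C19 activity: luciferin product detected 20 min after adding detection reagent. Before that, compound and enzyme-substrate mix preincubated 10 min at room temperature; NADPH-regenerating system started a 1 h, 37C reaction. Ketoconazole as positive control.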

[9] = target: Cytochrome P450 2C9 (Homo sapiens) (UniProt P11712); assay: Cytochrome P450 Family 2 Subfamily C Member 9 (CYP2C9) small molecule antagonists: luciferase reporter qHTS assay (AID 1671198); also: nearly all actives have a fitted effect of over 50% in size; also: potency is read from the fitted curve at half-maximal effect
Procedure, shortened: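 CYP2C9 activity was measured with a P450-Glo proluciferin substrate. Enzyme–substrate mix was held with compound for 10 min at room temperature, then NADPH regeneration solution was added for 1 h at 37C. Luciferin product was read as luminescence.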

[10] = target: Voltage-gated inwardly rectifying potassium channel KCNH2 (Homo sapiens) (UniProt Q12809); assay: Human Ether-a-go-go-Related Gene (hERG) channel small molecule antagonists: fluorescence cell-based qHTS assay (AID 1671200);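 also: hERG-expressing U2OS cells given a thallium stimulus after FluxOR II dye loading; series mostly up to about 77 µM; nearly all actives have a fitted effect of over 50% in size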
Procedure, shortened: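 Read-out: thallium influx as a surrogate for potassium, tracked as fluorescence (480 nm ex/540 nm em) every second for 2 min after Stimulus Buffer addition in dye-loaded hERG-U2OS cells.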

[11] = target: Cytochrome P450 3A4 (Homo sapiens) (UniProt P08684); assay: Cytochrome P450 Family 3 Subfamily A Member 4 (CYP3A4) small molecule antagonists: luciferase reporter qHTS assay (AID 1671201); also: nearly all actives have a fitted effect of over 50% in size; also: potency is read from the fitted curve at half-maximal effect
Procedure, shortened: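 Luminescent readout (RLU) proportional to CYP3A4 activity, from luciferin generated off a proluciferin substrate. Enzyme–substrate mix plus compound 10 min at room temp, NADPH regeneration 1 h, detection reagent 20 min.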

[12] = target: Cytochrome P450 2D6 (Homo sapiens) (UniProt P10635); assay: Cytochrome P450 Family 2 Subfamily D Member 6 (CYP2D6) small molecule antagonists: luciferase reporter qHTS assay (AID 1671196); also: nearly all actives have a fitted effect of over 50% in size; also: potency is read from the fitted curve at half-maximal effect
Procedure, shortened: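 Cell-free P450-Glo system: CYP2D6 with proluciferin substrate was pre-incubated with compound for 10 min, then reacted with NADPH regeneration for 1 h at room temperature. Luciferin product was detected after 20 min, and data were reported as relative luminescence units.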

[13] = target: Cytochrome P450 1A2 (Homo sapiens) (UniProt P05177); assay: Cytochrome P450 Family 1 Subfamily A Member 2 (CYP1A2) small molecule antagonists: luciferase reporter qHTS assay (AID 1671199); also: nearly all actives have a fitted effect of over 50% in size; also: potency is read from the fitted curve at half-maximal effect
Procedure, shortened: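 P450-Glo CYP1A2 enzyme–proluciferin substrate mix with compound 10 min at room temperature, then NADPH regeneration 1 h at room temperature. Luciferin detection reagent added, luminescence read after 20 min; furafylline positive control.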

Measured: Potency

Sequence of Voltage-gated inwardly rectifying potassium channel KCNH2 (Homo sapiens) (Q12809 whole entry, looked up): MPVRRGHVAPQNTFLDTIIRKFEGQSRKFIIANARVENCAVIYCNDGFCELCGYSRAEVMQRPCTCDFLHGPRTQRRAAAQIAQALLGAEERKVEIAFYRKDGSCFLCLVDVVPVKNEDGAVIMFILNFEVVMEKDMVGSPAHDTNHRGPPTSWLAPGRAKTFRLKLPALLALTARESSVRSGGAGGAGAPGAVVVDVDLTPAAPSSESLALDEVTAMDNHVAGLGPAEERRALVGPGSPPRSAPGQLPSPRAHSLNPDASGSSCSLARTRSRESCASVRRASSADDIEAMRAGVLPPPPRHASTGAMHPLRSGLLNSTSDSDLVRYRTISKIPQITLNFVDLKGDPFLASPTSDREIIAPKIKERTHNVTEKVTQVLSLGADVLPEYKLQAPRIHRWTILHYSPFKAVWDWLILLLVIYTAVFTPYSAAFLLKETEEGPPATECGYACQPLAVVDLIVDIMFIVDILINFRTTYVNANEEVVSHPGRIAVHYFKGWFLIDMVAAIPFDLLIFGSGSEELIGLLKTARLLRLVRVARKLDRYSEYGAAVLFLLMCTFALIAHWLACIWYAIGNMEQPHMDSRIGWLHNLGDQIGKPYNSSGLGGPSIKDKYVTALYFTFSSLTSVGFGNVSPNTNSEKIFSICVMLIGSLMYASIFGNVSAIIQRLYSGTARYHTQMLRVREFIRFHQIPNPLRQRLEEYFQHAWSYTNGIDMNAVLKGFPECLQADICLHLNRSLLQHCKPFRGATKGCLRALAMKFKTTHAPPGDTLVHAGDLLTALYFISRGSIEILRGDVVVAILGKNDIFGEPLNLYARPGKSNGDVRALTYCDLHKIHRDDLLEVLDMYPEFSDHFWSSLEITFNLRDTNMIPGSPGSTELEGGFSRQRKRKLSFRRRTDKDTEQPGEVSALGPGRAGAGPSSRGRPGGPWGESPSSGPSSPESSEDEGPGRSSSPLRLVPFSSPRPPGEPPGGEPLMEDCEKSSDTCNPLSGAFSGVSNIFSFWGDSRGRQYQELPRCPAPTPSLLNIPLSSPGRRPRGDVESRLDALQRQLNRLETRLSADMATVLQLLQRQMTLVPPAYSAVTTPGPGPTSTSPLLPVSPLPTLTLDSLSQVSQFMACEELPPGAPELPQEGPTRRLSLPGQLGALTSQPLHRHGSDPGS
Sequence of Thyrotropin-releasing hormone receptor (Homo sapiens) (P34981 whole entry, looked up): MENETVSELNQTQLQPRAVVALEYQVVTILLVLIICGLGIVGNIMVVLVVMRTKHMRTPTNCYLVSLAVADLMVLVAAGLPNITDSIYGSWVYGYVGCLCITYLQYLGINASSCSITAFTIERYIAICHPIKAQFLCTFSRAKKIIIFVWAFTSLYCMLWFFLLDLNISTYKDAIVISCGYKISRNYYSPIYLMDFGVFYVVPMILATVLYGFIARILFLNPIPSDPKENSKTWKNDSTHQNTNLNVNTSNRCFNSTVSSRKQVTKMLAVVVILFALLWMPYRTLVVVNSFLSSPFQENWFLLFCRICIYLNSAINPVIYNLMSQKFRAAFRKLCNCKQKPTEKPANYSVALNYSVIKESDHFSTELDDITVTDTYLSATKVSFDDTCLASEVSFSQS
Sequence of Cytochrome P450 1A2 (Homo sapiens) (P05177 whole entry, looked up): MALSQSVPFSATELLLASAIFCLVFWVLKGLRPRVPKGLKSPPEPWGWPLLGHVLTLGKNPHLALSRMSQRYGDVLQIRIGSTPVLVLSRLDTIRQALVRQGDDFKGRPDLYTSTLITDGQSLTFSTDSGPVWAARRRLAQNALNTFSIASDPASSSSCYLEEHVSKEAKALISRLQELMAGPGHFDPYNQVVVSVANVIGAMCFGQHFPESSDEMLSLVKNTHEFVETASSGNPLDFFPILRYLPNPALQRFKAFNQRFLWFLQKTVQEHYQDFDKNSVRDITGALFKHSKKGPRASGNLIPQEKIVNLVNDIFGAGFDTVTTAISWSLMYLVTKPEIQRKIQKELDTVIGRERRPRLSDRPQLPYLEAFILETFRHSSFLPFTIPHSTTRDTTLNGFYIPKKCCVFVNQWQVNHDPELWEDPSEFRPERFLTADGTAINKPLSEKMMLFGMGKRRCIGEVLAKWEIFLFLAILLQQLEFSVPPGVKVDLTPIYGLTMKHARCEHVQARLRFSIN
Sequence of Cytochrome P450 3A4 (Homo sapiens) (P08684 whole entry, looked up): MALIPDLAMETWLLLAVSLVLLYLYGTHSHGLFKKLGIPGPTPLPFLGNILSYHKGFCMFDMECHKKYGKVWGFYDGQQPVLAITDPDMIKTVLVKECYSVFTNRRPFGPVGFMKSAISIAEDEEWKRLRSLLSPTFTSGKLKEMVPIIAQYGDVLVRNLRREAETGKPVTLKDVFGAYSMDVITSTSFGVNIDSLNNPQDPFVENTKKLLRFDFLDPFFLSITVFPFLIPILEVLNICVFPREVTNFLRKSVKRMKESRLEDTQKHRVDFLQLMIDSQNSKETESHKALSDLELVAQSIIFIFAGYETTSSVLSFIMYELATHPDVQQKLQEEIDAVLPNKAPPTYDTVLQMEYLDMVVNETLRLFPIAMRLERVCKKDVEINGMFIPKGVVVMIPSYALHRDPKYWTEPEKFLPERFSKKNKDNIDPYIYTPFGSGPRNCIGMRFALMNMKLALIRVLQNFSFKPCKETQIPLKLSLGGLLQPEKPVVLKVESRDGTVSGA
Sequence of Cytochrome P450 2C9 (Homo sapiens) (P11712 whole entry, looked up): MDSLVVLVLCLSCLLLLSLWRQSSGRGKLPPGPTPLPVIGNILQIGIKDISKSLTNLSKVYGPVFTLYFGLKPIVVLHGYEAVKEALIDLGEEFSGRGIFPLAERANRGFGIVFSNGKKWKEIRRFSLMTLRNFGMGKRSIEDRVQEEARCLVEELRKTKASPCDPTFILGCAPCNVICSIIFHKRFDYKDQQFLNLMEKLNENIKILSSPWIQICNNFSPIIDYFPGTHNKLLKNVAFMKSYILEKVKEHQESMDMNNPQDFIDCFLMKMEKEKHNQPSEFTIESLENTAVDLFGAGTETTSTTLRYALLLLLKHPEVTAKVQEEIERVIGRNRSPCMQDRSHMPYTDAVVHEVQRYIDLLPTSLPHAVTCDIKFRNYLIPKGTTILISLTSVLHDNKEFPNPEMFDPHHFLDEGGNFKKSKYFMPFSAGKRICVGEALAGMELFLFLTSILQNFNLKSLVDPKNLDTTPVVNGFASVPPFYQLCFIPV
Sequence of Cytochrome P450 2D6 (Homo sapiens) (P10635 whole entry, looked up): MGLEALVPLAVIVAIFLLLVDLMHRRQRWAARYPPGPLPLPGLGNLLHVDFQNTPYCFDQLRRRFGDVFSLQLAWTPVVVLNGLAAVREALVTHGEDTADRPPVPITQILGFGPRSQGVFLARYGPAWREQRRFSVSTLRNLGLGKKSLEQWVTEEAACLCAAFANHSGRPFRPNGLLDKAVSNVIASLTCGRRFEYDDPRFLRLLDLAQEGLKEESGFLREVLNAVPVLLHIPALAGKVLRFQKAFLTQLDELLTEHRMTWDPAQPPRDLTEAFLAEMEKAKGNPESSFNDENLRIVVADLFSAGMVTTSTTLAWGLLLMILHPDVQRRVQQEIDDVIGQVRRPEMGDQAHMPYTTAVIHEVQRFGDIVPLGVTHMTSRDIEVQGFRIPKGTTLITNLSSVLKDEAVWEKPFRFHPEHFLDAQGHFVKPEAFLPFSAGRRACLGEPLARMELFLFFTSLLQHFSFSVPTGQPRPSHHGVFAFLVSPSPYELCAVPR
Sequence of Cytochrome P450 2C19 (Homo sapiens) (P33261 whole entry, looked up): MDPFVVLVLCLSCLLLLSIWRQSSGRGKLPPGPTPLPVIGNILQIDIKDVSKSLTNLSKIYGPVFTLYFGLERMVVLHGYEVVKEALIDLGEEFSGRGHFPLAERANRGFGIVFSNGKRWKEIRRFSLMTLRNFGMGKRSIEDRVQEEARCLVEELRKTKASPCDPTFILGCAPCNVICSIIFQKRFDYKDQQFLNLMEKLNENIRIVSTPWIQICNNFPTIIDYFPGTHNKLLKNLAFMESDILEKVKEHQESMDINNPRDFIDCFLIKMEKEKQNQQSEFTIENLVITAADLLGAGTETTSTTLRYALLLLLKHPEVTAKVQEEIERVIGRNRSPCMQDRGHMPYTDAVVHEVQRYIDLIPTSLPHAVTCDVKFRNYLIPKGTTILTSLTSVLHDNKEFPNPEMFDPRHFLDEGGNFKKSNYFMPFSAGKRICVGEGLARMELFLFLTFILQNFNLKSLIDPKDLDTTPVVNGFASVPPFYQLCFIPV
Sequence of Nuclear receptor subfamily 1 group I member 2 (Homo sapiens) (O75469 whole entry, looked up): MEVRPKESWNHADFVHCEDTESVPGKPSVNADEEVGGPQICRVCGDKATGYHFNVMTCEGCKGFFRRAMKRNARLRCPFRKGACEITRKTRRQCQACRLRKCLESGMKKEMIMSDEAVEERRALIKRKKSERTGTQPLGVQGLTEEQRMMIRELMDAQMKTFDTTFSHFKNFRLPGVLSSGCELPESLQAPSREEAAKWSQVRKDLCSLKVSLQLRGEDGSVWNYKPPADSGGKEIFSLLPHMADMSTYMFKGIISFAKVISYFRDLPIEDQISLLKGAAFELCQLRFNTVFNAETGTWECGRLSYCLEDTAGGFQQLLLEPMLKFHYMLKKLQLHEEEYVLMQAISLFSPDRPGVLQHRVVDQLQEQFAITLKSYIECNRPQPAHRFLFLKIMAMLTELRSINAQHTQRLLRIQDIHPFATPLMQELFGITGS

C=CC(=O)N1CCOCC1
active: [8] 35.6 µM
not listed: [12] | [13]
inactive: all other assays above

CCCCCCCCCCCCI
not listed: [8] | [9] | [10] | [13]
inactive: all other assays above

O=C(O)C1CCC1
not listed: [12]
inactive: all other assays above

CC(=O)CCc1ccc(O)cc1
active: [8] 20 µM
not listed: [12]
inactive: all other assays above

CC(C=O)Cc1ccc(C(C)C)cc1 (stereo not drawn)
active: [8] 50.2 µM
not listed: [9] | [12] | [13]
inactive: all other assays above

CC(C)(C)OC(=O)N1C[C@@H](F)C[C@H]1C(=O)O
active: [11] 36.8 µM
not listed: [8] | [9] | [12] | [13]
inactive: all other assays above

C#CC(O)C(CC)CCCC (stereo not drawn)
active: [8] 71 µM
not listed: [7] | [9] | [11]
inactive: all other assays above

O=C1OC(=O)c2cc([N+](=O)[O-])ccc21
not listed: [8] | [12] | [13]
inactive: all other assays above

CC(C)c1cccc(C(C)C)c1N
active: [13] 20 µM
not listed: [8] | [9]
inactive: all other assays above

C(=C(c1ccccc1)c1ccccc1)c1ccccc1
active: [8] 5.03 µM | [9] 5.03 µM | [13] 35.6 µM
not listed: [7] | [10]
inactive: all other assays above

c1ccc(CCCc2ccccn2)cc1
active: [7] 34.4 µM | [8] 5.64 µM | [9] 35.6 µM | [13] 22.4 µM
not listed: [12]
inactive: all other assays above

CCc1cc(S(=O)(=O)O)c2cc(C(C)C)cccc1-2
not listed: [8] | [9]
inactive: all other assays above

COC(=O)CCCCCCCCC(=O)OC
active: [13] 40.1 µM
not listed: [8] | [9] | [12]
inactive: all other assays above

O=[N+]([O-])c1ccc(CCO)cc1
not listed: [10] | [12] | [13]
inactive: all other assays above

CC(=O)NC(Cc1ccccc1)C(=O)O (stereo not drawn)
not listed: [12]
inactive: all other assays above

CCO[Si](CCCN=C=O)(OCC)OCC
active: [11] 35.6 µM
not listed: [12]
inactive: all other assays above

CCCCN(CCO)CCO
not listed: [8] | [9]
inactive: all other assays above

Nc1ccc2cc(S(=O)(=O)O)ccc2c1
active: [12] 39.9 µM | [8] 39.9 µM | [9] 50.2 µM
not listed: [7] | [13]
inactive: all other assays above

O=C(O)/C=C/c1ccc(/C=C/C(=O)O)cc1
not listed: [8] | [12]
inactive: all other assays above

CC(=O)N[C@@H](CCC(N)=O)C(=O)O
not listed: [8] | [12]
inactive: all other assays above

CCOC(=O)Cn1c(=O)sc2cccc(Cl)c21
active: [7] 27.3 µM | [8] 7.96 µM | [9] 10 µM | [13] 5.03 µM
not listed: [11] | [12]
inactive: all other assays above

Nc1ncnc2c1ncn2Cc1c(F)cccc1Cl
not listed: [5] | [7] | [12]
inactive: all other assays above

CCCc1ccccc1O
not listed: [6] | [9] | [13]
inactive: all other assays above

O=S(=O)(c1cccc2cnccc12)N1CCCNCC1
active: [2] 26.6 µM
inactive: [1] | [3] | [4] | [5] | [6] | [13] | [10]

NS(=O)(=O)c1cc(C2(O)NC(=O)c3ccccc32)ccc1Cl (stereo not drawn)
not listed: [5] | [7] | [8] | [11] | [13]
inactive: all other assays above

CCCc1ccc(N)cc1
active: [8] 35.6 µM | [13] 35.6 µM
not listed: [7] | [9] | [11]
inactive: all other assays above

CCC(=O)Nc1cccc(N)c1
not listed: [5] | [11] | [13]
inactive: all other assays above

CC(C)COC(=O)c1ccccc1O
not listed: [5] | [8] | [13]
inactive: all other assays above
